The source made the active and inactive calls. Cut-off read from the data, not from the text of the source: active = activation above about 85%; inactive = the rest.
Molecular target: Peroxisome proliferator-activated receptor gamma (Homo sapiens) (UniProt P37231)
Assay: PPARg partial agonist activation, primary screen, cell-based, luciferase reporter, luminescence (AID 504452);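 note: Cos-1 cells carrying PPARgamma and a response element luciferase reporter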
Settings: at 5 µM, stronger effect = higher value; activation (% of full agonist control): measured here: relative to full agonist control

Peroxisome proliferator-activated receptor gamma (Homo sapiens), sequence (P37231 whole entry, looked up): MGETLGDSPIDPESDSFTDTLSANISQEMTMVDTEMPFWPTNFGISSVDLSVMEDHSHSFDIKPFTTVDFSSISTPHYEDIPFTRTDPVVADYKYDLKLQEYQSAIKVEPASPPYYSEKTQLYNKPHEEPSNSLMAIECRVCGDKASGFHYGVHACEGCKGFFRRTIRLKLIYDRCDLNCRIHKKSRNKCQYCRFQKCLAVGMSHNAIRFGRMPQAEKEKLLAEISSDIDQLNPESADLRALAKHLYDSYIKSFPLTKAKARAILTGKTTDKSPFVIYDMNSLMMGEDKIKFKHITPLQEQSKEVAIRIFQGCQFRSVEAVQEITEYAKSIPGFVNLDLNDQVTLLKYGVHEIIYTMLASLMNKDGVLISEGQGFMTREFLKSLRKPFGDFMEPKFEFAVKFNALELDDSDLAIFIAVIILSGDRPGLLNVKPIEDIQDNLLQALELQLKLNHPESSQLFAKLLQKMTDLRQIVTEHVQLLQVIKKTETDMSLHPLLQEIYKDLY

Structure (SMILES) | activation (% of full agonist control) [%] | activation (% of partial agonist control)
CC(=O)N/C(=C\c1ccc2c(c1)OCO2)C(=O)NC(C(=O)O)c1ccccc1 (stereo not drawn) | 27.7 | 61.4% (inactive)
COc1ccc(N2CCN(C3CC(=O)N(Cc4ccc(N5CCCC5=O)cc4)C3=O)CC2)cc1 (stereo not drawn) | 27.6 | 61.2% (inactive)
CCOc1cc(N2CCOCC2)c(OCC)cc1NC(=O)c1oc2ccccc2c1C | 29.4 | 65.1% (inactive)
CCN(C(=O)CSc1nnc(-c2ccc(F)cc2)c2ccccc12)C1CCS(=O)(=O)C1 (stereo not drawn) | 34.5 | 76.4% (inactive)
O=C(OCC1OC(Oc2ccc(O)cc2)C(O)C(O)C1O)c1ccccc1 (stereo not drawn) | 9.83 | 21.8% (inactive)
O=C(Nc1c(C(=O)Nc2ccc3c(c2)OCCO3)cnn1-c1ccccc1Cl)c1ccco1 | 47.5 | 105% (active)
O=C(CN1c2cccc3cccc(c23)S1(=O)=O)N1CCN(c2ccc(F)cc2)CC1 | 34.1 | 75.5% (inactive)
c1ccc(CCN2CN(CCCN3CCOCC3)c3nc4ccccc4n3C2)cc1 | 24.6 | 54.4% (inactive)
Cc1ccc2cc(CN(Cc3ccccc3)Cc3nnnn3C3CCCC3)c(=O)[nH]c2c1 | 39.2 | 86.8% (active)
COc1ccc(N2CCN(C(=O)CNC(=O)Cn3c(C)cc4ccccc4c3=O)CC2)cc1 | 33.3 | 73.7% (inactive)
CCOc1cccc(/C(O)=C2/C(=O)C(=O)N(CCN3CCOCC3)C2c2ccncc2)c1 (stereo not drawn) | 41.3 | 91.4% (active)
COc1ccc(N2C(=O)C(=O)/C(=C(/O)c3ccc(C)cc3)C2c2cccnc2)cc1 (stereo not drawn) | 28.8 | 63.8% (inactive)
COc1ccc(S(=O)(=O)N2CCCCC2)cc1NC(=O)C1CSC2(C)CCC(=O)N12 (stereo not drawn) | 40.2 | 89% (active)
Cc1ccc(O)c(C(=O)c2cc(C#N)c(=O)n(C(C)c3ccccc3)c2)c1 (stereo not drawn) | 33.3 | 73.7% (inactive)
Nc1ccc(-n2c(N)c(C(=O)NCc3ccc4c(c3)OCO4)c3nc4ccccc4nc32)cc1 | 26.3 | 58.3% (inactive)
O=C(Cc1cccs1)N1CCCC(c2nc3c(nnn3Cc3ccc(F)cc3)c(=O)[nH]2)C1 (stereo not drawn) | 32.7 | 72.5% (inactive)
O=c1c2cn(Cc3ccc(F)cc3)c3ccccc3c-2nn1Cc1ccc(F)cc1 | 40.3 | 89.3% (active)

Structure (SMILES) | activation (% of full agonist control) [%] | activation (% of partial agonist control)
O=C1CC(N2CCN(Cc3ccc4c(c3)OCO4)CC2)C(=O)N1Cc1ccc(N2CCCC2=O)cc1 (stereo not drawn) | 41.4 | 91.6% (active)
CC(=O)c1cccc(NC(=O)CSc2nc(=O)n(CCN3CCOCC3)c3c2CCCC3)c1 | 36.2 | 80.2% (inactive)
CCOc1ccc2nc(N3C(=O)C(O)=C(C(=O)c4ccco4)C3c3ccco3)sc2c1 (stereo not drawn) | 38.5 | 85.2% (active)
O=C(CCn1c(=O)c2sccc2n(CC(=O)OCc2ccccc2)c1=O)NCc1ccccc1 | 31.1 | 68.8% (inactive)
O=C(NCCc1c[nH]c2ccccc12)N[C@@H](Cc1ccccc1)C(=O)O | 33.3 | 73.7% (inactive)
CC(Oc1cccc(Cl)c1)C(=O)Nc1cc(S(=O)(=O)N2CCOCC2)ccc1N1CCCC1 (stereo not drawn) | 35.3 | 78.1% (inactive)
Cc1c(CNCCC2=CCCCC2)c(C(=O)O)c(C)n1Cc1ccccc1 | 10 | 22.2% (inactive)
O=S(=O)(NCC(c1ccco1)N1CCc2ccccc2C1)c1ccc(F)cc1 (stereo not drawn) | 29.9 | 66.1% (inactive)
Cc1cccc(Cn2cc3c(=O)n(Cc4cccc(F)c4)nc-3c3ccccc32)c1 | 38 | 84.2% (inactive)
COc1ccc(C2CC(=O)N3CN(c4ccccc4F)CSC3=C2C#N)cc1OC (stereo not drawn) | 29.2 | 64.7% (inactive)
COC(=O)C1=CN(Cc2ccccc2)C=C(C(=O)OC)C1c1ccc(OC)c(OC)c1 | 25.9 | 57.3% (inactive)
OCCC1CN(Cc2cccn2-c2cccnc2)CCN1Cc1ccc(F)cc1 (stereo not drawn) | 29.8 | 66% (inactive)
COc1cc(/C=C(\NC(=O)c2ccccc2)C(=O)NC(C(=O)O)c2ccccc2)cc(OC)c1OC (stereo not drawn) | 39.8 | 88% (active)
C=CCSc1nnc(N2C(=O)C(O)=C(C(=O)c3ccco3)C2c2ccc(F)cc2)s1 (stereo not drawn) | 30.5 | 67.6% (inactive)
COc1ccccc1N1C(=O)C2C(c3ccccc3F)NN(C(=O)c3ccc(C)cc3)C2C1=O (stereo not drawn) | 26.8 | 59.4% (inactive)
CC(Oc1cccc(Cl)c1)C(=O)Nc1ccc(N2CCOCC2)cc1N1CCOCC1 (stereo not drawn) | 33.2 | 73.5% (inactive)
O=c1[nH]c2cc3c(cc2cc1CN(CCN1CCOCC1)C(=S)NCC1CCCO1)OCO3 (stereo not drawn) | 26.6 | 59% (inactive)
